Results filed as inconclusive are left out. Calls of active or inactive are those of the source. The calls were made as follows: active = hit-call score of the fitted dose curve at least 0.9, where 1 is the maximum; inconclusive = response in the unintended direction; inactive = score below 0.9.
Legend:
[1] = target: Cellular tumor antigen p53 (Homo sapiens) (UniProt P04637); experiment: TOX21_p53_BLA_p2_ratio: Tox21 HCT-116 p53 Agonism Beta-lactamase Assay, Ratio, Phase 2 (AID 2283592)
In short: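 Ratio endpoint: beta-lactamase cleavage of CCF4-AM, blue (460 nm) over green (530 nm). HCT116 reporter line; 16 h treatment, 37C; substrate 2 h RT.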

[2] = TOX21_p53_BLA_p3_viability: Viability Assessment in the Tox21 HCT-116 p53 Agonism Beta-lactamase Assay, Phase 3 (AID 2283593);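 also: cells exposed to compound for 16 h before reading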
In short: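 HCT-116 cells (4000/well) rested 5 h at 37C, then got DMSO compounds by pin tool (217-fold dilution) for 16 h at 37C, 5% CO2. After the bla read, CellTiter-Glo was added and luminescence read at 30 min, room temperature.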

[3] = target: Cellular tumor antigen p53 (Homo sapiens) (UniProt P04637); experiment: TOX21_p53_BLA_p3_ratio: Tox21 HCT-116 p53 Agonism Beta-lactamase Assay, Ratio, Phase 3 (AID 2283596)
In short: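 Cells were seeded at 4000/well, rested 5 h at 37C, then dosed with DMSO compound solutions (217-fold dilution) for 16 h. CCF4-AM substrate was loaded for 2 h at room temperature, and the 460/530 nm emission ratio was fitted for gain of signal versus DMSO.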

[4] = target: Cellular tumor antigen p53 (Homo sapiens) (UniProt P04637); experiment: TOX21_p53_BLA_p5_ratio: Tox21 HCT-116 p53 Agonism Beta-lactamase Assay, Ratio, Phase 5 (AID 2283599)
In short: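 HCT-116 cells carrying a p53-inducible beta-lactamase reporter were seeded at 4000 cells/well and dosed after 5 h with compound in DMSO (217-fold dilution). After 16 h at 37C, CCF4-AM substrate was added for 2 h, and the 460/530 nm emission ratio was scored as gain-of-signal versus DMSO.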

[5] = target: Cellular tumor antigen p53 (Homo sapiens) (UniProt P04637); experiment: TOX21_p53_BLA_p4_ratio: Tox21 HCT-116 p53 Agonism Beta-lactamase Assay, Ratio, Phase 4 (AID 2283601)
In short: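 HCT116 cells carrying an inducible beta-lactamase reporter were plated at 4000 cells/well, rested 5 h, then exposed to compounds in DMSO (217-fold dilution) for 16 h at 37C. CCF4-AM substrate was loaded 2 h at room temperature; 460/530 nm emission ratio scored gain-of-signal versus DMSO.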

[6] = TOX21_p53_BLA_p5_viability: Viability Assessment in the Tox21 HCT-116 p53 Agonism Beta-lactamase Assay, Phase 5 (AID 2283600)
In short: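 Luciferase-coupled ATP quantitation of cells treated for 16 h (37C, 5% CO2) with test chemicals delivered in DMSO via a 217-fold dilution; 4000 cells/well; reagent incubated 30 min at room temperature before luminescence reading.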

[7] = TOX21_p53_BLA_p4_viability: Viability Assessment in the Tox21 HCT-116 p53 Agonism Beta-lactamase Assay, Phase 4 (AID 2283597);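 also: hits lower the luminescence signal meaning cytotoxicity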
In short: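 Cytotoxicity was inferred from loss of CellTiter-Glo luminescence. HCT116 cells had been dosed with compounds after 5 h plating, incubated 16 h at 37C and 5% CO2, and exposed to the CCF4-AM substrate for 2 h.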

PGR (gene 5241) [8] = target: PGR (gene 5241) (UniProt P06401); experiment: TOX21_PR_BLA_Followup_Agonist_ratio: Tox21 HEK293 Progesterone Receptor (PR) Agonism Beta-lactamase Follow-Up Assay, Ratio (AID 2283933)
PGR (gene 5241), sequence (P06401 whole entry, looked up): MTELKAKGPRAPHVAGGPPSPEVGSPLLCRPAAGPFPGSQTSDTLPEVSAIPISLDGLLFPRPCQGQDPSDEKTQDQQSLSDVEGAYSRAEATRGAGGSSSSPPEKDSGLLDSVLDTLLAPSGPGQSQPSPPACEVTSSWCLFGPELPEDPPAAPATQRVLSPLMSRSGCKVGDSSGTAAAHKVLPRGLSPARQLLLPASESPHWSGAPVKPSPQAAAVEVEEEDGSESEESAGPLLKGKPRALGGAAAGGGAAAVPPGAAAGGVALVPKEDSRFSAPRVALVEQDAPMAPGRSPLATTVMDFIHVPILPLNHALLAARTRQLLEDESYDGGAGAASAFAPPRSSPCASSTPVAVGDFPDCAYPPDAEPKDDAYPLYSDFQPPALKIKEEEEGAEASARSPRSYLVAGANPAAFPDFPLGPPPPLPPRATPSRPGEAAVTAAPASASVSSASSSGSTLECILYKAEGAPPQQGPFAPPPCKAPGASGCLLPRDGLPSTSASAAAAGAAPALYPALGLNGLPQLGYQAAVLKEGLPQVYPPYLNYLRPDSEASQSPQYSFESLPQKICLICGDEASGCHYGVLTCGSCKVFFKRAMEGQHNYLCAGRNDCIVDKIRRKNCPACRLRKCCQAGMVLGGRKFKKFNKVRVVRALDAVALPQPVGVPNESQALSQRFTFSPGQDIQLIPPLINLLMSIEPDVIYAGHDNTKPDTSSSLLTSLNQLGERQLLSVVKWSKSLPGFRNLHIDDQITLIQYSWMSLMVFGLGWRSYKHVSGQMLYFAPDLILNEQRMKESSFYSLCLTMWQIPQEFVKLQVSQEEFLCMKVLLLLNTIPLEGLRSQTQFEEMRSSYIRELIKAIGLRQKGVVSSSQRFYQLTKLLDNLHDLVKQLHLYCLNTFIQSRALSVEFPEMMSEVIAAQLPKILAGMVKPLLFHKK
In short: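 Cells were seeded and held 6 hr before compound addition, exposed for 16 hr at 37C, then given FRET substrate for 2 hr at room temperature. Agonism was scored from the blue/green substrate cleavage ratio against DMSO controls.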

PGR (gene 5241) [9] = target: PGR (gene 5241) (UniProt P06401); experiment: TOX21_PR_BLA_Followup_Antagonist_ratio: Tox21 HEK293 Progesterone Receptor (PR) Antagonism Beta-lactamase Follow-Up Assay, Ratio (AID 2283934);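 also: PR-UAS-bla HEK293T cells stimulated with 1 nM R5020 agonist for 16 hr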
In short: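 Cells are plated, rested 6 hr, then dosed with test compound in DMSO and challenged with 1 nM promegestone. After 16 hr incubation, substrate loading for 2 h at room temperature precedes fluorescence reading; viability is measured in the same wells.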

[10] = TOX21_PR_BLA_Followup_Agonist_viability: Viability Assessment in the Tox21 HEK293 Progesterone Receptor (PR) Agonism Beta-lactamase Follow-Up Assay (AID 2283935);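 also: signal loss means lower viability so actives are cytotoxic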
In short: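 Cells were plated in medium with 2% charcoal-stripped FBS and rested 6 hr. Compounds in DMSO were then added for 16 hr at 37C, followed by the FRET substrate step and CellTiter-Glo luminescence after 30 min.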

[11] = TOX21_PR_BLA_Followup_Antagonist_viability: Viability Assessment in the Tox21 HEK293 Progesterone Receptor (PR) Antagonism Beta-lactamase Follow-Up Assay (AID 2283936);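 also: cells exposed to compound with R5020 agonist for 16 h; hits lower the luminescence signal meaning cytotoxicity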
In short: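 PR-UAS-bla HEK293T cells in medium with 2% charcoal-stripped FBS were treated with compounds plus R5020 for 16 hr at 37C. After the beta-lactamase read, CellTiter-Glo was added to the same wells and luminescence read after 30 min at room temperature.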

PGR (gene 5241) [12] = target: PGR (gene 5241) (UniProt P06401); experiment: TOX21_PR_LUC_Followup_Antagonist: Tox21 HEK293 Progesterone Receptor (PR) Antagonism Luciferase Follow-Up Assay (AID 2283938);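 also: curve fitted upward as signal gain over DMSO baseline despite antagonist label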
In short: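 HEK293-PR-A-luc cells were precultured 5 days in medium with 10% charcoal-stripped FBS, seeded 3,000/well, then exposed to compounds in DMSO for 16 h at 37C. Luciferase was read by ONE-Glo luminescence after 30 min at room temperature.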

[13] = TOX21_PR_LUC_Followup_Agonist_viability: Viability Assessment in the Tox21 HEK293 Progesterone Receptor (PR) Agonism Luciferase Follow-Up Assay (AID 2283941);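 also: loss of signal means cytotoxicity so actives lower viability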
In short: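 Multiplexed viability endpoint of the PR agonist luciferase follow-up: HEK293-PR-A-luc cells treated 16 h at 37C, with viability scored as decrease in CellTiter-Glo ATP signal.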

[14] = target: Thyroid hormone receptor alpha (Rattus norvegicus) + Thyroid hormone receptor beta (Rattus norvegicus) (UniProt P18113+P63059); experiment: TOX21_TR_LUC_GH3_Antagonist_Followup: Tox21 GH3 Thyroid Hormone Receptor Antagonism Luciferase Follow-Up Assay (AID 2283942)
In short: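 In a GH3 luciferase reporter line, test chemicals spanning 92 uM to 5nM final are co-incubated 24 h with 1.0 nM T3. Activity is expressed as relative luminescence units and analysed relative to DMSO.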

THRB (gene 7068) [15] = target: THRB (gene 7068) (UniProt P10828); experiment: TOX21_TRB_BLA_Antagonist_Followup_ratio: Tox21 Thyroid Hormone Receptor beta Antagonism Beta-lactamase (BLA) Follow-Up Assay, Ratio (AID 2283958)
THRB (gene 7068), sequence (P10828 whole entry, looked up, the tested form may be a part): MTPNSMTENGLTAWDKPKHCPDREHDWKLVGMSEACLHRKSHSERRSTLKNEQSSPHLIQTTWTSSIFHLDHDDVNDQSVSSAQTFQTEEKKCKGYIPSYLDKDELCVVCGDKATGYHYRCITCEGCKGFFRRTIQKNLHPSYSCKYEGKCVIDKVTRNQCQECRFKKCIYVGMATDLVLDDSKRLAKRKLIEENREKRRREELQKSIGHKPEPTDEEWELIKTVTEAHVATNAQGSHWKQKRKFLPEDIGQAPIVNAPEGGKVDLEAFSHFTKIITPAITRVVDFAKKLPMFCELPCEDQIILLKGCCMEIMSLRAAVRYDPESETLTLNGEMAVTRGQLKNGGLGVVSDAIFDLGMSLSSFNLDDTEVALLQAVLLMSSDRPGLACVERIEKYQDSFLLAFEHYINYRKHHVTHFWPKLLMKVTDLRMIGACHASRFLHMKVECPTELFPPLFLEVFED
In short: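 Cells were plated and allowed to attach for 5 h, then dosed with compounds in DMSO at 11 concentrations for 18 h at 37C. Beta-lactamase reporter activity was measured via CCF4-AM FRET as the 460:530 nm ratio.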

THRB (gene 7068) [16] = target: THRB (gene 7068) (UniProt P10828); experiment: TOX21_TRB_COA_Antagonist_Followup_ratio: Tox21 Thyroid Hormone Receptor beta Antagonism through Coactivator Recruitment Follow-Up Assay, Ratio (AID 2283967)
In short: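 Coactivator (SRC-2) recruitment to purified GST-TRβ ligand-binding domain is monitored by terbium-to-fluorescein energy transfer, emission ratio 520:495 nm. DMSO wells define 0% and T3 wells 100% activity.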

[17] = TOX21_TR_RXR_BLA_Antagonist_Followup_viability: Viability Assessment in the Tox21 Thyroid Hormone Receptor beta Retinoid X Receptor alpha (RXRa) Antagonism Beta-lactamase (BLA) Follow-Up Assay (AID 2283979)
In short: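 RXRa-UAS-bla HEK293T cells seeded 2,500/well in phenol red-free DMEM with 2% charcoal-stripped FBS, attached 5 h, then exposed to compounds at 11 concentrations in triplicate for 16 h at 37C/5% CO2. Viability read by CellTiter-Glo ATP luminescence; bidirectional fit versus DMSO.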

Measured: AC50

Cellular tumor antigen p53 (Homo sapiens), sequence (P04637 whole entry, looked up): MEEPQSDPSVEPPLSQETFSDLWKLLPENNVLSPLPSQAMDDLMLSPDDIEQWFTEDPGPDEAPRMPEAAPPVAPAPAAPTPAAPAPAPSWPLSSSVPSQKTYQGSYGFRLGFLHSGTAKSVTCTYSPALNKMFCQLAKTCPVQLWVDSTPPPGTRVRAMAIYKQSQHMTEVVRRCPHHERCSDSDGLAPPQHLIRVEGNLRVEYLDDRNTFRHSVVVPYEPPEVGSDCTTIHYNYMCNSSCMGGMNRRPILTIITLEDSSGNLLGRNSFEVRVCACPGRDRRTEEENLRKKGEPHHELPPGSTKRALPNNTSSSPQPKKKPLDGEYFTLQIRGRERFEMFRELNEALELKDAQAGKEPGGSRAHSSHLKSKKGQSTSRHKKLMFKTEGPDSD

[S]=[Sb](=[S])[S][Sb](=[S])=[S]
inactive: [1] | [2] | [3] | [4] | [5]

C[C@]12CC[C@H]3[C@@H](CC=C4C[C@@H](O)CC[C@@]43C)[C@@H]1CC[C@@H]2O
inactive: [1] | [3] | [4] | [6]
active: [2] 43.5 µM

C=CCCC#N
inactive: [1] | [2] | [3] | [7] | [6]

Cc1cccc(Cc2cnc[nH]2)c1C
inactive: [1] | [2] | [3] | [4] | [6] | [5]

O=C1C(Cl)C(CCl)CN1c1cccc(C(F)(F)F)c1 (configuration not stated)
inactive: [1] | [2] | [3] | [7] | [4] | [5] | PGR (gene 5241) [8] | PGR (gene 5241) [9] | [10] | [11] | PGR (gene 5241) [12] | [13]

Cc1ccc2ccccc2c1
inactive: [1] | [2] | [3] | [4] | [5]

CNc1ccc(C(=O)CC(O)CCC(C)C2OC(=O)CC(O)CC(=O)CC(O)CC(O)CC(O)CC(O)CC3(O)CC(O)C(C(=O)OC)C(CC(O[C@@H]4O[C@H](C)[C@@H](O)[C@H](N)[C@@H]4O)/C=C/C=C/C=C/C=C/C=C/C=C/C=C/C2C)O3)cc1 (some centres not stated) (tested in a mixture with another compound)
active: [1] 37.8 µM
inactive: [2] | [3] | [7] | [6] | [5]

Cc1ccc(Cl)c(O)c1
inactive: [1] | [2] | [3] | [4] | [6] | [5]

C=C(Cl)CSC(=S)N(CC)CC
inactive: [1] | [2] | [3] | [4] | [5]

Clc1ccc2ccccc2c1
inactive: [1] | [2] | [3] | [4] | [5]

ClCOCCl
inactive: [1] | [2] | [3] | [4] | [6]

C=C[C@H]1CN2CC[C@H]1C[C@@H]2[C@@H](O)c1ccnc2ccccc12
inactive: [1] | [2] | [3] | [4] | [6]

CCCN
inactive: [1] | [2] | [3] | [4] | [6] | [5]

CCCCC(CC)COC(=O)OOC(C)(C)C (configuration not stated)
inactive: [1] | [2] | [3] | [4] | [5]

C[C@]12CC[C@H]3[C@@H](CCC4=C(Cl)C(=O)CC[C@@]43C)[C@@H]1CC[C@@H]2O
inactive: [1] | [2] | [3] | [7] | [4] | [6] | [5] | [14] | THRB (gene 7068) [15] | THRB (gene 7068) [16] | [17]

Reference: PubChem BioAssay (EPA / NIEHS)
